From PubChem BioAssay (NCI)
The panel holds about 83,000 compounds, 20% with a hit somewhere; the sample as a whole holds those more often.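 Assay: single dose, 48 h. Readout: percent growth (0 = no net growth; negative = cell death). Active: <10.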 Unmarked numbers belong to inactive results. The source made the active and inactive calls.

System: MDA-MB-468 breast
Assay: NCI-60 one-dose screen, 48 h (100 = growth as untreated, 0 = no growth, -100 = all killed)
Conditions: 10 µM unless noted

Row | SMILES | growth
1 | CN(C)Cc1ccc(NC(=O)c2cncc(C#Cc3cnc(N)c4ncccc34)c2)cc1C(F)(F)F | 84%
2 | Nc1nc2ncc(CNc3ccc(C(=O)NC(CCC(=O)NC(CCC(=O)NC(CCC(=O)NC(CCC(=O)NC(CCC(=O)O)C(=O)O)C(=O)O)C(=O)O)C(=O)O)C(=O)O)cc3)nc2c(=O)[nH]1 (stereo not given) | 131%
3 | CCOC(=O)c1c(C)nc2c(c1N)/C(=C/c1cccs1)C(=O)N2Cc1ccccc1 | 47.6%
4 | O=[N+]([O-])c1c(F)cccc1Nc1cccc(F)c1 | 127%
5 | CC12CCCC(CC(=O)c3[nH]c4ccccc4c31)C2 (stereo not given) | -47.5% (active)
6 | Cc1cc(N)c2ccccc2[n+]1CCCCCCCCCC[n+]1c(C)cc(N)c2ccccc21 | -55.7% (active)
7 | CC1=CCc2ccccc21 | 115%
8 | COc1ccc(/C=C(\C#N)c2cc3ccccc3n2S(C)(=O)=O)cc1 | 69.3%
9 | CCOC(=O)C(=Cc1ccccc1[N+](=O)[O-])C(=O)OCC | 34.3%
10 | CCn1c2ccccc2c2cc(-n3nncc3-c3ccccc3)ccc21 | 46.4%
11 | N#Cc1c(-c2ccc(F)cc2)nc(N/N=C/c2c[nH]c3ccccc23)nc1N1CCOCC1 | 25.2%
12 | CC(=O)/C(=C/c1ccccc1)C(=O)CC(C)C | 93.7%
13 | Cc1ccc(-c2cc(-c3ccc(N(C)C)cc3)n3c(n2)nc2ccccc23)cc1 | -0.434% (active)
14 | COc1cc(CNCCCCCCN2C(=O)c3cccc4cccc(c34)C2=O)ccc1O | 47.2%
15 | OC(CBr)c1ccnc2ccccc12 (stereo not given) | 100%
16 | O=C(CSc1nc2sc3c(c2c(=O)n1-c1ccccc1)CCCCC3)N/N=C/c1ccc(F)cc1 | -3.84% (active)
17 | COc1ccc(CNC(=O)[C@H](O)[C@@H](N)Cc2ccccc2)cc1 | 106%
18 | COc1c(-c2c3sc(=O)[nH]c3nc3c2c(=O)[nH]n3C(C)C)cc2c(c1OC)OCO2 | 102%
19 | O=c1c2cc(Br)cc(Br)c2nc(-c2ccc(Cl)cc2)n1/N=C/c1cccc(F)c1 | 62.6%
20 | CC(C)(C)[Si](C)(C)OC1[C@@H](CNC(N)=O)O[C@@H](n2cnc3c(NC(=O)Nc4ccccc4)ncnc32)[C@H]1O[Si](C)(C)C(C)(C)C (stereo not given in full) | 85.2%

Row | SMILES | growth
21 | O=C(c1ccccc1)C(c1ccccc1)N1CCOCC1 (stereo not given) | 103%
22 | CN(C)CCCOc1c(Br)cc(/C=C/C(=O)N(C)CCc2cc(Br)c(OCCCN(C)C)c(Br)c2)cc1Br | 91.4%
23 | C=CC(=O)N1CCC[C@@H](n2nc(-c3ccc(Oc4ccccc4)cc3)c3c(N)ncnc32)C1 | -17.5% (active)
24 | COc1ccc(C2Nc3ccccc3-n3cccc32)cc1 (stereo not given) | 108%
25 | CCOc1cc(-c2ccc[nH]2)[nH]c1/C=C1\N=C(C)C(C(=O)OC)=C1C | -86.9% (active)
26 | N#Cc1cc(-c2nc3ccccc3s2)c(=O)n(NS(=O)(=O)c2ccccc2)c1N | 118%
27 | O=C(/C=C(O)/C=C/c1ccc(SC(F)(F)F)cc1)/C=C/c1ccc(SC(F)(F)F)cc1 | 100%
28 | COc1ccc(C(=O)c2cc(C)c(OC)c(C)c2)c(OC)c1N(C(=O)CCl)C(=O)CCl | 3.62% (active)
29 | CCCC/C=C/[C@@H]1C[C@H]1CCO | 96.1%
30 | O=C1NCC(c2cc3ccccc3[nH]c2=O)Nc2ccccc21 (stereo not given) | 97.5%
31 | CC(C)=CC(=O)OC(=O)C=C(C)C | 92.9%
32 | O=C1CCCC2=C1C(c1c[nH]c3ccc(Br)cc13)Cc1cc(Br)ccc1N2 (stereo not given) | -6.51% (active)
33 | O=C(Nc1ccc(Cl)cc1)Nc1nc2ccc([N+](=O)[O-])cc2s1 | -36.7% (active)
34 | CS(=O)(=O)c1ccc2c(c1)c1c(n2C(=O)c2ccc(Cl)cc2)CCCC1 | 27.7%
35 | N#Cc1c(N)nc(Cl)c(C#N)c1C(=O)c1ccccc1 | -6.56% (active)
36 | COC(=O)[C@H](C)NC(=O)c1ccc(NC(=O)c2[nH]c(C)c(Cl)c2Cl)c(OCCN)c1 | 107%
37 | c1ccc(CCSc2ncnc3nc[nH]c23)cc1 | 49%
38 | O=C(C1=Cc2cc3ccccc3n2Cc2cnnn21)c1ccccc1 | 5.98% (active)
39 | CC(=O)N(C)c1ccc([N+](=O)[O-])cc1 | 101%
40 | CCCCc1nc2c(N)nc3ccccc3c2n1Cc1ccc(OC)cc1 | 41.2%
